Measurements: PubChem BioAssay (NCATS)
Records with an inconclusive call do not appear. Active and inactive are the calls of the source. Unless noted, calls follow the shape of the dose curve; as a rule, active = well fitted curve in the direction sought with a large enough effect; inconclusive = small, poorly fitted or top-dose-only effect, or another doubt; inactive = no such curve, though single readings can be large; an effect the other way counts as inactive or inconclusive.

How the values were obtained:
[1] = AP1 Signaling Pathway (AID 357; active = well fitted curve in either direction with a large enough effect, not every such curve was filed as active;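 also: ME-180 reporter cells stimulated with EGF at its EC50 level; % is scaled to controls: 0 for no effect and ±100 for the full control effect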); details: ME-180 AP-1-bla reporter, EGF-induced, beta-lactamase ratio, 5 h; at 7.69 µM (top of the series) unless noted
In short: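 In this screen, ME-180 cells in Opti-MEM with 0.5% dialyzed FBS received EC50 EGF and compound titrations for 5 h. AP-1 reporter beta-lactamase was detected via CCF4 ratio, giving AC50 for positive and negative modulators.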

[2] = NFAT Signaling Pathway (AID 444; active = well fitted curve in either direction with a large enough effect, not every such curve was filed as active;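 also: carbachol stimulus at about its EC50 of 1 µM final; % is scaled to controls: 0 for no effect and ±100 for the full control effect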); details: Jurkat NFAT-bla M1, carbachol, beta-lactamase ratio, 5 h; at 7.69 µM (top of the series) unless noted
In short: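 Jurkat cells with NFAT-driven β-lactamase reporter and co-expressed M1 receptor, stimulated with carbachol (final 1 uM, ~EC50), compound titration, 5 h at 37 °C. CCF4 loaded 1 h at RT; 460/530 nm ratio gave %activity and AC50.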

[3] = Stat Signaling Pathway (AID 446; active = well fitted curve in either direction with a large enough effect, not every such curve was filed as active;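 also: ME-180 cervical cancer cells given 40 pM IL-6 alongside compound; SIE-controlled beta-lactamase reporter measured as 460/530 nm FRET emission ratio; % is scaled to controls: 0 for no effect and ±100 for the full control effect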); details: ME-180 SIE beta-lactamase reporter, IL-6 stimulated, 5 h; at 7.69 µM (top of the series) unless noted
In short: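 IL-6/STAT signaling read in ME-180 cells via an SIE beta-lactamase reporter. Stimulus was 40 pM IL-6 (its AC50) for 5 hrs, so both activation and inhibition register.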

[4] = molecular target: Glucocorticoid receptor (Homo sapiens) (UniProt P04150); assay: GR-EFC Redistribution (AID 451; calls by dose curve; also: potency is read from the fitted curve at half-maximal effect); details: CHO-K1 GR-EFC translocation, beta-gal luminescence, 2 h
In short: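 CHO-K1 cells expressing nuclear EA and GR-ED fragments of b-gal; compounds titrated up to 46 uM final, 2 h at 37 C. GR nuclear translocation read as complemented b-gal luminescence after 1 h RT detection.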

[5] = molecular target: Mitogen-activated protein kinase 10 (Mus musculus) (UniProt Q61831); assay: JNK3 AlphaScreen Assay (AID 530; active = well fitted curve in either direction with a large enough effect, not every such curve was filed as active;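 also: kinase came from lysate of stimulated human HepG2 cells; signal reports phosphorylation of biotinylated GST-cJun 1-79 at Ser73 with 10 µM ATP; % is scaled to controls: 0 for no effect and ±100 for the full control effect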)
In short: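 qHTS format: compounds tested as titrations against IL-1beta/TNF-alpha-activated HepG2 lysate JNK3 with biotin-GST-cJun substrate and 10 uM ATP at room temperature. Loss of anti-phospho-cJun AlphaScreen signal indicates inhibition.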

[6] = molecular target: 3',5'-cyclic-AMP phosphodiesterase 4B (Homo sapiens) (UniProt Q07343); assay: qHTS Assay for Inhibitors of PDE-IV (AID 607; active = well fitted activation curve with a large enough effect in the main read-out, with a control signal flat, not every such curve was filed as active; also: % of control where 0% means no effect)
In short: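 Live HEK293 cells with a modified cyclic nucleotide-gated (CNG) channel report intracellular cAMP via membrane-potential dye fluorescence (ex 535/em 590 nm). Endogenous PDE-IV was targeted. Compounds were tested at up to 22.9 uM final; RO 20-1724 100 uM served as control.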

[7] = molecular target: Guanine nucleotide-binding protein G(i) subunit alpha-1 (Homo sapiens) (UniProt P63096); assay: qHTS Assay for Inhibitors of RGS12 GoLoco Motif Activity (Green Fluorophore) (AID 879);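 also: 0% = labeled peptide with Gαi1 and full inhibition = labeled peptide alone without protein; negative values mean loss of peptide binding seen as reduced polarization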
In short: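 Fluorescence polarization assay: 50 nM Gαi1 with 10 nM FITC-labeled RGS12 GoLoco peptide in 10 mM Tris pH 7.5, 150 mM NaCl, 0.1 mM GDP, 0.05% NP40, 10 min at room temperature with compound.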

[8] = qHTS Assay for Identification of Small Molecule Antagonists for NFkB Signaling Pathway (AID 895; active = well fitted inhibition curve with a large enough effect in the signal ratio, with a control signal flat, not every such curve was filed as active; the % refers to the signal ratio; also: % is scaled to controls: 0 for no effect and ±100 for the full control effect)
In short: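 ME-180 NFkB-bla cells (beta-lactamase under NFkB response element), plated overnight, treated with compound then 10 pM TNF alpha (about EC50) for 5 hrs at 37 C. LiveBLAzer FRET read at 460/530 nm emission, 405 nm excitation.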

[9] = qHTS Assay for Identification of Small Molecule Agonists for Thrombopoietin (TPO) Signaling Pathway (AID 917); also: % is scaled to controls: 0 for no effect and ±100 for the full control effect
In short: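 Murine Ba/F3 cells stably expressing human TPO receptor and a Glycoprotein IIb promoter–luciferase reporter were IL-3-starved overnight, then treated with compounds plus TPO (26 pM final, its EC50) for 24 hrs at 37 C; luminescence was read.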

[10] = molecular target: Muscarinic acetylcholine receptor M1 (Rattus norvegicus) (UniProt P08482); assay: qHTS Assay for Antagonists of Acetylcholine Muscarinic M1 Receptor: Kinetic Measurement of Intracellular Calcium Response (AID 943);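 also: Fluo-4 calcium signal as peak divided by basal fluorescence over 4 min; nearly all actives have a fitted effect of over 75% in size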
In short: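 CHO cells stably expressing rat M1 were loaded with no-wash Fluo-4 dye for 1 h at 37C, pre-incubated 10 min with compound, then challenged with EC80 carbachol (100 nM final); kinetic calcium read 4 min, peak/basal ratio.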

[11] = molecular target: Muscarinic acetylcholine receptor M1 (Rattus norvegicus) (UniProt P08482); assay: qHTS Assay for Antagonists of Acetylcholine Muscarinic M1 Receptor: Measurement of IP-One Response (AID 944); also: nearly all actives have a fitted effect of over 75% in size
In short: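 CHO cells expressing rat M1 receptor, recovered overnight, were pre-incubated 10 min with compound, then stimulated 30 min with carbachol at EC80 (200 nM) in LiCl-containing buffer, pH 7.4. IP1 accumulation was read by HTRF (620/665 nm).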

[12] = molecular target: Pyruvate kinase (Leishmania mexicana) (UniProt Q27686); assay: qHTS Validation Assay for Inhibitors of Leishmania Mexicana Pyruvate Kinase (AID 945);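 also: 0% = DMSO only neutral control wells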
In short: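 The enzyme is a highly purified E451W mutant of LmPYK used at 0.2 nM. It converts 0.5 mM PEP and 0.1 mM ADP over 1 h at room temperature; product ATP is quantified by luciferase luminescence relative to DMSO controls.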

[13] = molecular target: Pyruvate kinase PKM (Homo sapiens) (UniProt P14618); assay: qHTS Assay for Activators of Human Muscle Pyruvate Kinase (AID 954; active = well fitted curve in the direction sought with a large enough effect, not every such curve was filed as active;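 also: 0% = uninhibited enzyme and -100% = no enzyme or full thiadiazolimine inhibition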)
In short: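 Enzyme was run at intermediate activity so both inhibitors and activators could be detected. ATP formed from ADP and PEP by 0.1 nM human PKM2 during a 1 h room-temperature incubation was quantified by coupled luciferase luminescence.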

[14] = molecular target: Alpha-galactosidase (Coffea arabica) (UniProt Q42656); assay: Counterscreen for Glucocerebrosidase Inhibitors: qHTS Assay for Coffee Bean alpha-Galactosidase at pH 4.5 (AID 957);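 also: plate controls were enzyme alone for no effect and no enzyme for full effect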
In short: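 Green coffee bean enzyme (2 nM final) was incubated with compounds (0.7 nM to 77 uM) and 4-methylumbelliferyl alpha-D-galactopyranoside (80 uM final) in 50 mM citric acid, 0.005% Tween-20, pH 4.5, 20 min at room temperature; AC50 from Hill fits.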

[15] = molecular target: Alpha-galactosidase A (Homo sapiens) (UniProt P06280); assay: Counterscreen for Glucocerebrosidase Inhibitors: qHTS Assay for Human alpha-Galactosidase at pH 4.5 (AID 992); also: 0% is about no effect
In short: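 Read-out is 4-methylumbelliferone fluorescence (365 nm excitation, 440 nm emission) after a pH 10 NaOH/glycine stop. Reactions held 2 nM enzyme and 80 uM substrate at pH 4.5 for 20 min at room temperature.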

[16] = molecular target: alpha-glucosidase (Oryza sativa, rice) (UniProt Q653V4); assay: Counterscreen for Glucocerebrosidase Inhibitors: qHTS Assay for Rice alpha-Glucosidase at pH 5.0 (AID 997);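 also: 0% = full activity with enzyme and -100% = basal without enzyme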
In short: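 Rice alpha-glucosidase (4 nM final) with 400 uM 4-methylumbelliferyl-alpha-D-glucopyranoside in citrate buffer pH 5.0, 20 min at room temperature, stopped at pH 10; fluorescence 365/440 nm, compounds 0.7 nM–77 uM, AC50 from Hill fits.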

[17] = molecular target: Alpha-galactosidase (Coffea arabica) (UniProt Q42656); assay: Counterscreen for Glucocerebrosidase Inhibitors: qHTS Assay for Coffee Bean alpha-Galactosidase at pH 5.9 (AID 998);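 also: plate controls were uninhibited enzyme for no effect and no-enzyme basal signal for full effect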
In short: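 Green coffee bean enzyme (2 nM) with 4-methylumbelliferyl alpha-D-galactopyranoside (80 uM) in 50 mM citric acid, 0.005% Tween-20, pH 5.9, 20 min at room temperature; compounds 0.7 nM–77 uM. Stopped at pH 10, fluorescence Ex365/Em440; Hill-fit AC50.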

[18] = molecular target: Cytochrome P450 1A2 (Homo sapiens) (UniProt P05177); assay: p450-cyp1a2 (AID 410; calls by dose curve;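 also: -100% = full effect of reference inhibitor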)
In short: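 Human CYP1A2 (20nM) demethylated Luciferin-ME at its Km (100uM) in 100mM KPO4. After 10 min compound preincubation, NADPH regeneration ran the reaction 60 min at room temperature. Luciferin was read by luminescence, normalized to 57 uM furafylline.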

[19] = molecular target: Glucocorticoid receptor (Homo sapiens) (UniProt P04150); assay: GR-GFP Redistribution (AID 450;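 active = compounds whose dose series gives a full or clear partial fitted curve of increased nuclear translocation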; also: potency is read from the fitted curve at half-maximal effect); details: U2OS GR-GFP nuclear translocation, laser cytometry, 2 h
[20] = molecular target: Cytochrome P450 2C19 (Homo sapiens) (UniProt P33261); assay: qHTS Assay for Inhibitors and Substrates of Cytochrome P450 2C19 (AID 899); also: nearly all actives have a fitted effect of over 60% in size; also: potency is read from the fitted curve at half-maximal effect
In short: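 5 nM human CYP2C19 with 10uM Luciferin-H EGE (at KM) in 50mM KPO4, compound preincubated 10 min at 37C, then NADPH regeneration for 60 min at 37C. Luciferin read by luminescence after detection reagent; normalized to 57uM ketoconazole as full inhibition.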

[21] = molecular target: Cytochrome P450 2C9 (Homo sapiens) (UniProt P11712); assay: qHTS Assay for Inhibitors and Substrates of Cytochrome P450 2C9 (AID 883); also: potency is read from the fitted curve at half-maximal effect; nearly all actives have a fitted effect of over 60% in size
In short: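 Human CYP2C9 (10nM) with Luciferin-H at 100uM (its KM) in 25mM KPO4; compound preincubated 10 min at 37C, then NADPH regeneration for 60 min at 37C. Luciferin read by luminescence after detection reagent; normalized to 57uM sulphaphenazole as full inhibition.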

Sequence of 3',5'-cyclic-AMP phosphodiesterase 4B (Homo sapiens) (Q07343 whole entry, looked up): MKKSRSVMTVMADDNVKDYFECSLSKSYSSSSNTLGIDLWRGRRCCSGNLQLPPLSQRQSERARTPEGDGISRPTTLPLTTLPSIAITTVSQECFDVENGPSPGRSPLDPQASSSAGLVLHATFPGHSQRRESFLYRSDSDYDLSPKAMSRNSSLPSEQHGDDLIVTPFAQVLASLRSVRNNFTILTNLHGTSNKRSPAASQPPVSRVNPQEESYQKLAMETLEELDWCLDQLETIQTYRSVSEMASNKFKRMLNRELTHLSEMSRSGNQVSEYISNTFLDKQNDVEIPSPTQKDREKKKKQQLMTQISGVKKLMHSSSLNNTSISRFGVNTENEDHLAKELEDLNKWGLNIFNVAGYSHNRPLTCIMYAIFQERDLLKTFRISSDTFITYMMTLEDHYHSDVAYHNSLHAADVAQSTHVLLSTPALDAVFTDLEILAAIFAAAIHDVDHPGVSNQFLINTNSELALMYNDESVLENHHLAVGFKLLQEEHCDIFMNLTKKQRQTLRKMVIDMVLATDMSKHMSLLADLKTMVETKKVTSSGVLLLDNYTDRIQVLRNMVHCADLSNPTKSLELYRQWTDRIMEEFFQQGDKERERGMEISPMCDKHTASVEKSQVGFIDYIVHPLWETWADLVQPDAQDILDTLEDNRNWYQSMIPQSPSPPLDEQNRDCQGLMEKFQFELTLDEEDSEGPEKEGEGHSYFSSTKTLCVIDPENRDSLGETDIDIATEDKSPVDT
Sequence of Glucocorticoid receptor (Homo sapiens) (P04150 whole entry, looked up, the tested form may be a part): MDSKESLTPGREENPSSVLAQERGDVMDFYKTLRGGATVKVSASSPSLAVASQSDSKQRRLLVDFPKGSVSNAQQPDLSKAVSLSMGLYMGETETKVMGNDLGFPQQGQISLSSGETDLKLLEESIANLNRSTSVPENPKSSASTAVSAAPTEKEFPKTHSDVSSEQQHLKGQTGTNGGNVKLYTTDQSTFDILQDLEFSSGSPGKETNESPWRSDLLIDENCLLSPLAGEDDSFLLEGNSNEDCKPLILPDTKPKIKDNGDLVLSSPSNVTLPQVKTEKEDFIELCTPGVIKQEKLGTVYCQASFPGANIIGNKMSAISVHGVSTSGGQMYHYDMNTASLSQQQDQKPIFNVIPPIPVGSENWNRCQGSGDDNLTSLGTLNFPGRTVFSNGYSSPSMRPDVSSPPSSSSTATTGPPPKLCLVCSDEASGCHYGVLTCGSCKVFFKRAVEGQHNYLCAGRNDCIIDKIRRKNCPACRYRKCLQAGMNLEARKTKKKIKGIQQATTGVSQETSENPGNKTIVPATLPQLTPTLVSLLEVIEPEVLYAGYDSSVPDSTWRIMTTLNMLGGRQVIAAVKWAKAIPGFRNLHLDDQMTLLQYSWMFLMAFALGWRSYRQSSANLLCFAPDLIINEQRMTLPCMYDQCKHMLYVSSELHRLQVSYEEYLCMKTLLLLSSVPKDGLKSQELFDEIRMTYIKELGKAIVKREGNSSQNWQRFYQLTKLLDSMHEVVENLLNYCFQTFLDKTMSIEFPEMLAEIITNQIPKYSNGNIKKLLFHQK
Sequence of Muscarinic acetylcholine receptor M1 (Rattus norvegicus) (P08482 whole entry, looked up): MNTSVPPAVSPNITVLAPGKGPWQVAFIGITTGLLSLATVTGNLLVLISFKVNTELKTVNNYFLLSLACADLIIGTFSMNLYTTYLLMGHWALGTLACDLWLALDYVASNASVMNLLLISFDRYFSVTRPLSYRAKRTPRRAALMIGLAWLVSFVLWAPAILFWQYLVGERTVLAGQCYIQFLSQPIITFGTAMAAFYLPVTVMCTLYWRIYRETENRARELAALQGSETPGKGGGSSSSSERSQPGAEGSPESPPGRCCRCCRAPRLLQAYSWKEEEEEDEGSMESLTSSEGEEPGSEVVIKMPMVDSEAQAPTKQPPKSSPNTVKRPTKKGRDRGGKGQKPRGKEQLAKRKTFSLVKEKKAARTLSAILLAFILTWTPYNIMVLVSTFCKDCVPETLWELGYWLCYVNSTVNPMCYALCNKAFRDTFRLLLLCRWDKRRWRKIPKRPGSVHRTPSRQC
Sequence of Alpha-galactosidase (Coffea arabica) (Q42656 whole entry, looked up): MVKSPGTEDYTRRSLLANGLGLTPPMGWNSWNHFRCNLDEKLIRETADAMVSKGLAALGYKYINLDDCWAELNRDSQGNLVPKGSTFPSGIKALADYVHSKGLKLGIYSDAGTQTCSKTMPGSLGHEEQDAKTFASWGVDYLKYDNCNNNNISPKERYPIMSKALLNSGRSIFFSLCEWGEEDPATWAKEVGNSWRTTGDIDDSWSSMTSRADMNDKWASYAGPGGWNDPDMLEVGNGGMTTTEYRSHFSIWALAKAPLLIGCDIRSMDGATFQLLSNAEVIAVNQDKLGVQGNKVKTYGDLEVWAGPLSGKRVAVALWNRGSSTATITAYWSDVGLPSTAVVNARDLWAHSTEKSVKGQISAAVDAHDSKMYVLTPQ
Sequence of Pyruvate kinase PKM (Homo sapiens) (P14618 whole entry, looked up): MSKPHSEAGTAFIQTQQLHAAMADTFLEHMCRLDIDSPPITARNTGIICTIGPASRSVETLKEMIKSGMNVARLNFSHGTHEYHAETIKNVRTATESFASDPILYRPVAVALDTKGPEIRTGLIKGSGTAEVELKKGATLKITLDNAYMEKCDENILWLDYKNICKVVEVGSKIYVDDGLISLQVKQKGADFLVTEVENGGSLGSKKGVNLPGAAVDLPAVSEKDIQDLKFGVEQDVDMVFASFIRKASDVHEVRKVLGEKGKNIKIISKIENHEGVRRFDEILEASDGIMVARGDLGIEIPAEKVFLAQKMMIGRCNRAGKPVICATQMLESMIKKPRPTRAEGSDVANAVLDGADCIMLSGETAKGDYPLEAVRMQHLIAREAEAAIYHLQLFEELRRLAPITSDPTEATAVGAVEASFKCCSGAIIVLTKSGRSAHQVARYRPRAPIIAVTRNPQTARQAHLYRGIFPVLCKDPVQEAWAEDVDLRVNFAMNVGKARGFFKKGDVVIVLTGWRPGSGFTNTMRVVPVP
Sequence of Pyruvate kinase (Leishmania mexicana) (Q27686 2-499 E452W): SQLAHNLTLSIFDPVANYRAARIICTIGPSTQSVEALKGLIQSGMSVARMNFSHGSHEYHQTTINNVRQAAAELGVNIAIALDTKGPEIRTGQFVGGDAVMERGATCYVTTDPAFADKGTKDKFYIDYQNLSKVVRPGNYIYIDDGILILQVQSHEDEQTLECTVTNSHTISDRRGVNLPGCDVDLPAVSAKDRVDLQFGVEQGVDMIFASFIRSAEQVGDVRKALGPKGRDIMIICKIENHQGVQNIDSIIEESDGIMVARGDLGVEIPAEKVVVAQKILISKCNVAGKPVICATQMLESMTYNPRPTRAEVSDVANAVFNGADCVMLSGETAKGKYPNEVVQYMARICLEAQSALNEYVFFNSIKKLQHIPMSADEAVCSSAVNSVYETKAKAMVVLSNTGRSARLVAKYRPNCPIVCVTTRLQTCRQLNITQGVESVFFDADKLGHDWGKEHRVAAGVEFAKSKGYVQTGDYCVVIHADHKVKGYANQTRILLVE
Sequence of Cytochrome P450 2C19 (Homo sapiens) (P33261 whole entry, looked up): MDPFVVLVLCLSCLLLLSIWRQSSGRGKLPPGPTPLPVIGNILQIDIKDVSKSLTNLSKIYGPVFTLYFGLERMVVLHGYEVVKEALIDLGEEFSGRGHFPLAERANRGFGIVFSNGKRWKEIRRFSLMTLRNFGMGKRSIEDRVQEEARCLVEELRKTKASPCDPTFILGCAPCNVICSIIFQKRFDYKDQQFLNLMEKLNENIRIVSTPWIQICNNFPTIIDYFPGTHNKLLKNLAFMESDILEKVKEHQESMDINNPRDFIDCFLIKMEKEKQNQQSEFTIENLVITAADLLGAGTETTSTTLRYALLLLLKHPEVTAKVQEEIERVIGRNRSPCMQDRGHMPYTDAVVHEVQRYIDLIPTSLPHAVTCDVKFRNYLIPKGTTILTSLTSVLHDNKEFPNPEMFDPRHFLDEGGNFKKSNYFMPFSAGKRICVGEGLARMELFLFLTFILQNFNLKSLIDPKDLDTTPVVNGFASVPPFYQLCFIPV
Sequence of Alpha-galactosidase A (Homo sapiens) (P06280 whole entry, looked up): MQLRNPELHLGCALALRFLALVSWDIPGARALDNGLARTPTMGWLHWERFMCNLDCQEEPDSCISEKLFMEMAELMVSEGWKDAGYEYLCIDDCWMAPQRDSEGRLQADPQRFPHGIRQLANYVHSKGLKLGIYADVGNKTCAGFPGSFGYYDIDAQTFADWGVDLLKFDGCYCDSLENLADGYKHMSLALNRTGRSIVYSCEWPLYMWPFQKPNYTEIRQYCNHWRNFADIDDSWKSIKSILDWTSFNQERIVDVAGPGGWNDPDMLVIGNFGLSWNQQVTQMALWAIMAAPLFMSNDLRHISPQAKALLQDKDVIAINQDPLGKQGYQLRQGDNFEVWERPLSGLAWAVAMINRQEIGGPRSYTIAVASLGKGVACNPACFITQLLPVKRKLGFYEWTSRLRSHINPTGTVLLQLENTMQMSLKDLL
Sequence of Guanine nucleotide-binding protein G(i) subunit alpha-1 (Homo sapiens) (P63096 whole entry, looked up): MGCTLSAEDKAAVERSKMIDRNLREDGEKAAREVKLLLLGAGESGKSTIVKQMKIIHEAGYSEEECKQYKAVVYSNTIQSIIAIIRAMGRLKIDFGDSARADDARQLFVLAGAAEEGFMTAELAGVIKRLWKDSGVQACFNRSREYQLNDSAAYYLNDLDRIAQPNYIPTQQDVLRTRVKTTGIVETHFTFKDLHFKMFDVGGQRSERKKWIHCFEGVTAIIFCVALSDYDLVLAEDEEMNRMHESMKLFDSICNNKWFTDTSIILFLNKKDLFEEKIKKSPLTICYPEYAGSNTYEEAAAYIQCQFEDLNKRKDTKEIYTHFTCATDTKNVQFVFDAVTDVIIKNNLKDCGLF

CC(C)C[C@H](NP(=O)(O)O[C@@H]1O[C@@H](C)[C@@H](O)[C@@H](O)[C@H]1O)C(=O)N[C@@H](Cc1c[nH]c2ccccc12)C(=O)O
inactive: activity change, negative = inhibition [1] 5.95% [at 38 µM] | activity change, negative = inhibition [2] 9.26% [at 38 µM] | activity, negative = inhibition [3] 14.9% [at 38 µM] | Potency [4] > 46 µM | Potency [5] | outcome [6] | outcome [7] | Potency [8] | outcome [9] | Potency [10] | Potency [11] | outcome [12] | outcome [13] | outcome [14] | outcome [15] | outcome [16] | outcome [17]

CCNC(=O)[C@@H]1O[C@@H](n2cnc3c(N)ncnc32)[C@@H](O)[C@H]1O
inactive: activity change, negative = inhibition [1] -6.61% [at 38 µM] | Potency [18] | activity, negative = inhibition [3] 24.4% [at 38 µM] | Potency [19] > 46 µM | Potency [4] > 46 µM | Potency [5] | outcome [7] | Potency [8] | Potency [20] | outcome [9] | Potency [10] | Potency [11] | outcome [12] | outcome [13] | outcome [14] | outcome [15] | outcome [16] | outcome [17]

O=C(O)c1cc[c]([Hg][S]c2ncnc3nc[nH]c23)cc1
inactive: activity, negative = inhibition [3] -16.1% | Potency [19] > 46 µM | Potency [4] > 9.22 µM | activity change, negative = inhibition [5] 3.39% [at 11.4 µM] | outcome [6]
active: Potency [21] 1.26 µM | Potency [20] 0.631 µM

O=[As](O)(O)c1ccc(Cc2ccc([As](=O)(O)O)cc2)cc1
active: activity change, negative = inhibition [2] -132%
inactive: activity, negative = inhibition [3] -5.31% | Potency [19] > 46 µM | activity change, negative = inhibition [5] -5.31% [at 11.4 µM] | outcome [6]
